DT40 TDP1 no CPT: qHTS for Inhibitors of human tyrosyl-DNA phosphodiesterase 1 (TDP1): qHTS in cells in absence of CPT; DT40 Tdp1-/- hTDP1 cells, no CPT, ATP luminescence, 48 h; Potency, µM (top dose mostly 46.2 µM), actives largely listed as inhibitors; actives 15% (n = 420,000); also: nearly all actives have a fitted effect of over 55% in size
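A cellular qHTS used chicken DT40 cells lacking endogenous Tdp1 but carrying stably transfected human TDP1. Compounds were applied without camptothecin, and cell growth kinetics were judged by ATP-dependent luminescence after ≥48 hr.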
HT1080NT lethal: qHTS for induction of synthetic lethality in tumor cells producing 2HG: qHTS for the HT-1080-NT fibrosarcoma cell line; HT-1080-NT fibrosarcoma viability, CellTiter-Glo ATP luminescence, 48 h; Potency, µM (highest dose often 46.1 µM), usual class: cytotoxic; actives 1.6% (n = 360,000);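 also: NT is the 2HG producing partner of a matched IDH1 knockdown line; nearly all actives have a fitted effect of over 55% in size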
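HT-1080-NT fibrosarcoma cells (2HG-overproducing), 750 cells/well in RPMI with 5% FBS, dosed after 2 h and incubated 48 h at 37C. CellTiter-Glo luminescence normalized to DMSO and no-cell wells; concentration-response curves fitted and classed.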
KB-3-1 cytotox: qHTS assay for MDR1-selective chemotherapeutics: Primary screen using the parental adenocarcinoma cell KB-3-1. actives 1.4% (n = 400,000). KB-3-1 viability, CellTiter-Glo ATP luminescence, 72 h. AID 1347075, 2019. Potency, µM (series often up to 46.1 µM), hits mostly cytotoxic; also: nearly all actives have a fitted effect of over 60% in size
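72 h, 37 °C compound treatment of KB-3-1 parental cells; CellTiter-Glo added, 10 min, luminescence read. Data corrected against DMSO-only plates and normalized before curve fitting.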
KB-V1 MDR tox: qHTS assay for MDR1-selective chemotherapeutics: Primary screen using the drug-selected MDR subline cells KB-V1 | actives 3.4% (n = 400,000) | Potency, µM (highest dose often 46.1 µM), most hits filed as cytotoxic | KB-V1 MDR cells viability, CellTiter-Glo, 72 h; also: nearly all actives have a fitted effect of over 60% in size
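Cytotoxicity toward P-gp-expressing KB-V1 cells was determined as loss of CellTiter-Glo luminescence after 72 h at 37 degrees C. Compounds were tested in quantitative HTS format across a concentration range, with curves fitted to normalized data.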
HT1080 IDH1KD tx: qHTS for induction of synthetic lethality in tumor cells producing 2HG: qHTS for the HT-1080-IDH1KD cell line. Potency, µM (top dose mostly 46.1 µM), most hits filed as cytotoxic. HT-1080 IDH1 knockdown viability, ATP luminescence, 48 h. actives 2% (n = 360,000)
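HT-1080-IDH1KD cells (IDH1 knocked down), 750/well in RPMI with 5% FBS, treated with compound 48 h at 37 degrees C. Viability by CellTiter-Glo luminescence, normalised to DMSO and no-cell wells; concentration-response curves classed.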
DT40 TDP1 CPT: qHTS for Inhibitors of human tyrosyl-DNA phosphodiesterase 1 (TDP1): qHTS in cells in presence of CPT. chicken DT40 Tdp1-/-;hTDP1 cells + 20 nM CPT, ATP luminescence, 48 h. Potency, µM (highest dose often 46.2 µM), hits mostly inhibitors. actives 12% (n = 420,000). AID 686979, 2013; also: nearly all actives have a fitted effect of over 55% in size
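Chicken DT40 Tdp1-/- cells stably complemented with human TDP1 were seeded at 400 cells/well in medium containing 20 nM camptothecin, exposed to pin-transferred compounds, and grown at 37 °C for at least 48 hr. Viability was read as ATP luminescence.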
Hits are given with their value; i = inactive; ? = inconclusive; nt = no result given; [ ] = remark or other dose. Sampled rows, rich in hits. Any-hit rate of the full collection: about 19%. Calls follow the shape of the dose curve; as a rule, active = well fitted curve in the direction sought with a large enough effect; inconclusive = small, poorly fitted or top-dose-only effect, or another doubt; inactive = no such curve, though single readings can be large; an effect the other way counts as inactive or inconclusive.

SMILES | DT40 TDP1 no CPT | HT1080NT lethal | KB-3-1 cytotox | KB-V1 MDR tox | HT1080 IDH1KD tx | DT40 TDP1 CPT
CC(=O)N1CCOC12CCN(Cc1ccccc1)CC2 | i | i | i | i | i | i
O=C1c2cccc3cccc(c23)C(=O)N1CCN1CCN(CC(O)COc2ccccc2)CC1 (stereo unspecified) | i | i | i | i | i | i
Cc1ccc(CN(Cc2ccco2)C(=O)c2ccc(Cl)cc2Cl)cc1 | ? | nt | i | i | nt | ?
Brc1ccc(OCc2nc(-c3ccccn3)n[nH]2)cc1 | 14.6µM | i | i | i | ? | ?
N#C/C(=C(/O)CN1CCOCC1)c1nc2ccccc2s1 | i | i | i | i | i | i
COc1ccc(N(C(=O)c2ccco2)S(=O)(=O)c2cc(Cl)c(Cl)cc2Cl)cc1 | ? | ? | i | i | ? | 18µM
CC(=O)N1CCC(N(Cc2ccc(C)o2)C(=O)Nc2ccccc2F)CC1 | i | nt | i | ? | nt | i
CC1OC(n2cc(F)c(=O)[nH]c2=O)C(O)C1O (stereo unspecified) | 3.7µM | nt | nt | nt | nt | 6.5µM
COc1ccc(S(=O)(=O)NCc2ccncc2)cc1NC(=O)c1ccc(Cl)cc1 | 15µM | i | i | i | i | 16µM
CCN(C(=O)COC(=O)/C(=C/c1ccccc1)n1nnnc1C)C1CCCCC1 | 23µM | ? | i | ? | i | ?
CCN(Cc1ccc(C#CCCO)cc1)CC1CCCN(CCc2cccc(F)c2)C1 (stereo unspecified) | 21µM | i | i | i | i | ?
COc1ccc(C)cc1NC(=O)c1c(C(=O)Nc2cccc(C)c2C)sc2nc(C)cc(=O)n12 | i | nt | i | ? | nt | i
CCOc1ccccc1NC(=O)c1c(NCc2sccc2C)sc2c1CCC(C)C2 (stereo unspecified) | 6.5µM | nt | nt | nt | nt | 6.5µM
CC(C)CCn1nnc2sc(-c3ccccc3)cc2c1=O | i | nt | i | i | nt | i
CCONC(=O)Nc1ccccc1 | i | i | i | i | i | i
COc1ccc(CCNC(=O)c2ccc3c(c2)ncn3-c2ccc(C)cc2C)cc1OC | 20.6µM | nt | i | i | nt | ?
CCOC(=O)c1cnc2c(Cl)c(Cl)ccc2c1N1CCN(C)CC1 | i | 15µM | i | ? | 16µM | i
O=C(c1ccc2c(c1)[nH]c(=S)n1c3ccccc3nc21)N1CCN(c2ncccn2)CC1 | ? | i | i | i | i | 21µM
Cc1cc2ccccc2c(=O)n1CC(=O)N1CCN(c2cccc(Cl)c2)CC1 | i | i | i | i | i | i
COc1ccc(-c2nc3c4ccccc4n(CC(=O)N4CCN(c5ccccc5OC)CC4)c(=O)n3n2)cc1 | i | nt | i | i | nt | ?
O=C(COC(=O)Cc1ccc(-c2ccccc2)cc1)NCc1ccc(F)cc1 | ? | i | i | i | i | 6.51µM
CCN(CC)c1nc(-c2ccccc2)ncc1S(=O)(=O)c1ccc(C)cc1 | 16.4µM | ? | i | i | i | ?
CN(CC(=O)Nc1ccc(F)cc1)C(=O)c1cccc(NS(=O)(=O)c2ccccc2)c1 | i | i | i | i | i | i
CN(C(=S)Nc1ccc(Oc2ccccc2)cc1)c1ccc(O)cc1 | ? | i | i | i | i | ?
Cc1c(C(=O)Nc2ccc3c(c2)OCO3)sc2nc(-c3ccccc3)cn12 | ? | i | i | i | i | ?
SMILES | DT40 TDP1 no CPT | HT1080NT lethal | KB-3-1 cytotox | KB-V1 MDR tox | HT1080 IDH1KD tx | DT40 TDP1 CPT
CCOc1cccc(NC(=O)c2ccc(S(=O)(=O)N(C)C)cc2)c1 | ? | i | i | i | i | ?
COc1ccc(CC(=O)Nc2ccc3c(c2)CCC3)cc1OC | 9.2µM | i | i | i | i | ?
CCCc1nc2ccc(Br)cn2c1Cc1ccccc1OC | 0.82µM | ? | ? | i | ? | 1.46µM
Cc1ccc(C2=NC(=O)/C(=C/c3cc(O)c(O)c(Br)c3)S2)cc1 | 16µM | i | i | ? | i | 18µM
COc1cc(C(=O)O/N=C(\N)c2ccncc2)cc(OC)c1OC | ? | i | i | i | i | ?
S=c1nc2ccccc2c2nc(-c3ccccc3)[nH]n12 | 9.2µM | i | i | i | i | 21µM
CCC(c1nnnn1-c1ccc2c(c1)OCCO2)N1CCN(c2ccccc2OC)CC1 (stereo unspecified) | ? | i | ? | 7.3µM | ? | ?
CC1(c2nc3ccccc3[nH]2)CCC(=O)N1Cc1ccccn1 (stereo unspecified) | i | i | i | i | i | i
CN(Cc1ccccn1)Cc1cn(Cc2ccccc2)nc1-c1ccc2c(c1)OCO2 | 23.1µM | i | i | ? | i | i
Cc1nnc(NC(=O)CSc2nc3[nH]ncc3c(=O)[nH]2)s1 | 14.6µM | i | i | i | i | ?
O=C(c1ccc(O)cc1)c1ccc(C(=O)c2ccc(O)cc2)cc1 | ? | i | i | ? | i | i
CC(NC(=O)COC(=O)c1ccccc1F)C1CC2CCC1C2 (stereo unspecified) | i | i | i | i | i | i
Cc1ccc(Nc2nc(N)c([N+](=O)[O-])c(NCc3ccccc3)n2)cc1 | ? | ? | i | ? | ? | i
CCOc1ccc(N(CC(=O)NCCSc2ccccn2)S(=O)(=O)c2ccc(Cl)cc2)cc1 | ? | i | i | i | i | ?
Cc1ccc(Cl)cc1N1CCN(C(=O)c2c(C)oc3ncnc(N4CCCCC4)c23)CC1 | 6.5µM | nt | i | i | nt | 9.2µM
COc1ccc(C(=O)CC(=O)C(=O)Nc2ccc(C)c(C)c2)cc1 | 20.6µM | i | i | i | i | 20.6µM
O=C(O)c1cccc(C(=O)O)c1Br | i | i | i | i | i | i

Source: PubChem
